Only some compounds are listed: those with a hit (about 11% of all), similar ones and a draw of the others.
Pf growth 96h = Primary qHTS for delayed death inhibitors of the malarial parasite plastid, 96 hour incubation. P. falciparum luciferase reporter growth, 96 h. Potency, µM (series often up to 28.7 µM), for the others: at the top dose activity change, negative = inhibition, usual class: inhibitors. 6.9% of 320,000 active; also: % is scaled to controls: 0 for no effect and ±100 for the full control effect
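Plates of compound plus infected erythrocytes (2% hematocrit, 0.05% parasitemia final) incubate 96 hours, 37 C, 5% CO2. Detection reagent added; reduced luminescence from the parasites' luciferase reporter flags inhibition.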
Pf growth 48h = Primary qHTS for delayed death inhibitors of the malarial parasite plastid, 48 hour incubation; Potency, µM (doses to about 28.7 µM), for inactives: top-dose activity change, negative = inhibition, usual class: inhibitors; P. falciparum luciferase growth in erythrocytes, 48 h; 5.9% of 310,000 active; also: % is scaled to controls: 0 for no effect and ±100 for the full control effect
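Firefly luciferase activity from engineered P. falciparum reports growth; inhibitors lower the luminescent signal. Cultures contained 2% hematocrit erythrocytes at 0.1% final parasitemia.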
Vaccinia Venus = qHTS for Stage-Specific Inhibitors of Vaccinia Orthopoxvirus: Venus Reporter Primary qHTS; Potency, µM (highest dose often 36.5 µM), without a hit: top-dose activity change, negative = inhibition, hits mostly inhibitors; Vaccinia virus Venus reporter expression, fluorescence; 0.46% of 330,000 active; calls by dose curve; tested in A549 cells; also: % is scaled to controls: 0 for no effect and ±100 for the full control effect; nearly all actives have a fitted effect of over 30% in size
HCV inh = qHTS Assay for Inhibitors of Hepatitis C Virus (HCV); Huh7.5.1 HCVcc-Cre infection, luciferase reporter, 44 h; Potency, µM (series often up to 41.8 µM), for the others: at the highest dose activity change, negative = inhibition, most hits filed as inhibitors; 3.4% of 340,000 active; also: % is scaled to controls: 0 for no effect and ±100 for the full control effect
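Reporter virus HCVcc-Cre (~0.5 moi) infects cells exposed to compound; seeding density 1,000 cells/well with 4 h settling beforehand. Luminescence, 15 sec read, taken 44 h post-infection following a 15 min RT substrate incubation.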
VACV mCherry inh = qHTS for Stage-Specific Inhibitors of Vaccinia Orthopoxvirus: mCherry Reporter Primary qHTS. Vaccinia virus mCherry reporter infection, fluorescence. Potency, µM (highest dose often 36.5 µM), inactives show at the highest dose activity change, negative = inhibition, usual class: inhibitors. 0.63% of 310,000 active. AID 720579, 2013; calls by dose curve; tested in A549 cells; also: % is scaled to controls: 0 for no effect and ±100 for the full control effect; nearly all actives have a fitted effect of over 35% in size
NS1 inh = qHTS Assay for Inhibitors of Influenza NS1 Protein Function; Potency, µM (highest dose often 46.1 µM), for the others: at the top dose activity, positive = more growth; 0.4% of 270,000 active; AID 2326, 2010; calls by dose curve; also: actives are rising curves; nearly all actives have a fitted effect of over 50% in size
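OD600 was taken as the measure of yeast growth restored by compound in an NS1-expressing S. cerevisiae strain. Cells had been washed out of glucose medium and diluted 1:100 into galactose -URA medium, pH 6.0.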
* marks the source's active call; other numbers are inactive results; i = inactive; u = inconclusive; x = no result shown; [ ] = another dose, or the depositor's remark. Unless noted, calls follow the shape of the dose curve; as a rule, active = well fitted inhibition curve with a large enough effect; inconclusive = small, poorly fitted or top-dose-only effect, or another doubt; inactive = no such curve, though single readings can be large or run the other way. Potency is read from the fitted curve at half-maximal effect.

SMILES	Pf growth 96h	Pf growth 48h	Vaccinia Venus	HCV inh	VACV mCherry inh	NS1 inh
O=C1/C(=N/n2cnnc2)c2ccccc2N1Cc1ccccc1	9.3µM*	-11%	x	x	x	-114%
COc1cccc2c1nc(C)c1cc(C)oc12	-12%	67%	-23%	5.6µM*	-7%	-7%
COc1ccc(CCNS(=O)(=O)c2ccc(N3CCCCS3(=O)=O)cc2)cc1OC	x	x	-14%	x	-9%	x
Cc1ccccc1N=C(NOCc1ccc(Cl)cc1Cl)c1nonc1N	12µM*	x	0%	u	i	2%
CCCn1c(N)c(C(=O)CSc2nc3ccccc3n2CCC#N)c(=O)n(C)c1=O	u	-12%	-7%	15%	-3%	-4%
CC(C)(C)c1nnc2sc(SCC(=O)c3cccs3)nn2c1=O	-8%	-18%	7%	0%	x	9%
Cc1ccc(-n2c(SCn3nnc4ccccc4c3=O)nnc2-c2cccnc2)c(C)c1	u	10µM*	-11%	-11%	-20%	-3%
C[n+]1c(-c2ccccc2)cc(-c2ccc(Cl)cc2)cc1-c1ccccc1	u	1.7µM*	-6%	-20%	i	-7%
CC(C)(C)C1CCC(OCC(O)CN2CCN(Cc3ccccc3)CC2)CC1 (stereo not drawn)	u	u	x	32µM*	x	-15%
CC(=O)Nc1ccc(S(=O)(=O)N2CCN(CCCOc3ccccc3Cl)CC2)cc1	6.6µM*	x	x	7%	x	2%
[O-][n+]1c2ccccc2cc2ccccc21	7.4µM*	2.6µM*	16%	u	-7%	x
Cc1ccc(NC(=S)N/N=C/c2c(C)nn(-c3ccccc3)c2N2CCCC2)cc1	u	12µM*	-7%	u	-16%	12%
O=C(CC1Sc2ccccc2NC1=O)OCc1cc(=O)oc2cc(O)ccc12 (stereo not drawn)	4.7µM*	-12%	-12%	u	i	19%
CCN(CC)S(=O)(=O)c1ccc(NC2CCN(Cc3ccccc3)CC2)nc1	u	-18%	0%	-19%	-5%	5%
C#CCOCCOCCOCCNc1nc(N2CCN(C(=O)C([C@@H](C)CC)n3cc(C(N)CO)nn3)CC2)nc(N2CCN(C(=O)[C@H](CCC(=O)O)n3cc(C(N)Cc4ccc(O)cc4)nn3)CC2)n1 (stereo partly drawn)	36%	41%	x	x	x	2%
CCn1ccnc1CN1CCCC(C(=O)c2cc(Cl)ccc2OC)C1 (stereo not drawn)	14%	21%	-21%	u	-23%	1%
Cc1ccc(NC(=O)CN(C)CC(=O)Nc2ccccc2Oc2ccccc2)cc1	-13%	u	-1%	24%	1%	x
COc1cc2[nH]c(=S)n(NC(=O)CC(C)C)c(=O)c2cc1OC	10µM*	1%	x	22%	x	4%
CCN(CC)S(=O)(=O)c1ccc(C(=O)NCCSc2c(-c3ccc(OC)cc3)[nH]c3ccccc23)cc1	x	x	-17%	x	-19%	x
COC(=O)CCN(c1ccccc1)S(=O)(=O)c1cc(-c2cc(C)no2)ccc1C	11%	u	x	u	x	-22%
CCS(=O)(=O)N1CCC(C(=O)NCCCOC)CC1	39%	28%	-3%	5%	-3%	1%
Cc1cc(-c2ccc(Br)s2)nc(-n2cccc2)n1	32%	14%	1%	11µM*	0%	3%
O=S(=O)(c1ccc(Br)cc1)N1CCN(c2ccccc2)CC1	-17%	10µM*	2%	7%	i	1%
COc1ccc(N(CC(=O)NC2CCCC2)C(=O)c2ccc(N3CCCCC3)nc2)cc1	u	9.3µM*	-16%	-7%	-9%	-20%
COC(=O)C1=C(c2ccccc2OCc2ccccc2)C[C@@H]2CC[C@H]1N2C(=O)NCc1cccc(C(F)(F)F)c1	u	10µM*	u	u	-5%	x
SMILES	Pf growth 96h	Pf growth 48h	Vaccinia Venus	HCV inh	VACV mCherry inh	NS1 inh
Cc1ccsc1-c1ccnc(-n2cccc2)n1	11%	67%	-7%	-13%	-1%	u
COc1ccc2sc(-c3ccc(N(C)C)cc3)c(C#CC(C)(C)O)c2c1	u	u	u	3.2µM*	-21%	x
CCN(CC)CCCN1CC(O)=C(c2nc3ccccc3s2)C1=N	x	u	-20%	11µM*	x	3%
Cc1ccc(NC(=S)NCCSc2ccc(Cl)cc2)c(C)c1	37%	u	-13%	u	-3%	-56%
Cn1c(=O)c(C(=O)CCl)c(N)n(Cc2ccccc2)c1=O	u	-27%	13µM*	u	u	u
Fc1ccc(N2CCN(Cc3nnc(-c4ccccc4)o3)CC2)cc1	17%	8%	x	3%	x	-8%
COc1ccc(-c2ncc(CN3CCC(CO)(Cc4cccc(OC)c4)CC3)cn2)cc1	u	10µM*	-16%	u	u	-2%
COc1ccc(OC)c(S(=O)(=O)N2CCC(C(=O)Nc3cc(C)ccc3C)CC2)c1	13µM*	x	-13%	-15%	-14%	-2%
COc1ccc(-c2ccnc(-n3ncc(C(=O)NCc4ccon4)c3C3CC3)n2)cc1F	x	x	u	x	-15%	x
Cc1cc(NS(=O)(=O)c2ccc(NC(=O)C(C(C)C)N3C(=O)c4ccccc4C3=O)cc2)nc(C)n1 (stereo not drawn)	46%	-5%	-4%	10%	-10%	-14%
O=C(c1ccccc1)N1CCSc2sccc2C1=O	308%	393%	x	-10%	x	11%
COc1cc2c(cc1OC)C(=NCCC(=O)O)NC(C)(C)C2	x	x	x	x	x	-3%
CC(C)CCNC(=O)CN(Cc1ccc2c(c1)OCO2)C(=O)CCC(=O)Nc1ccccn1	16%	-2%	3%	19%	x	-3%
Cc1ccc2c(COC(=O)CC3Sc4ccccc4NC3=O)cc(=O)oc2c1C (stereo not drawn)	42%	41%	-9%	13%	-13%	16%
Cc1ccc(S(=O)(=O)N(C)c2ccc(OCC(=O)OCc3nnc(-c4ccccc4)o3)cc2)cc1	x	x	x	14%	x	x
Cc1cc(C)c(N2CCN(S(=O)(=O)N3CCCCCC3)CC2)c(C)c1	x	10µM*	-21%	-4%	x	-31%
Cc1ccsc1-c1nc(CN2C[C@@H](C)O[C@@H](C)C2)c(C)o1	-21%	-7%	-7%	10%	-1%	-5%
CN(c1ccc(C(=O)NCc2ccco2)cc1)S(C)(=O)=O	x	12%	-6%	9%	-18%	10%
CCOC(=O)C(=CNc1cc(C)nn1C(C)(C)C)C(=O)OCC	-27%	u	x	u	x	-9%
CC(=O)Nc1ccc(N2C(=O)c3cccc(NC(C)=O)c3C2=O)cc1	5%	6%	-13%	17%	i	1%
